# Rows were chosen to be rich in hits. Some 1.5% of all compounds tested hit in one or more screens of this group.
# Beta2AR agonist = beta2AR agonists driving receptor internalization, primary screen, cell-based, FAP fluorogen, flow cytometry | Beta-2 adrenergic receptor (Homo sapiens), P07550 | Am2.2-beta2AR cells | response, % (no concentration beside the values) | 340,000 tested, 0.43% active | AID 504454, 2011;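 active means response above a set limit, near 3 SD of response in nonfluorescent compounds, cut at about 42% in these data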
# Target sequence (P07550 whole entry, looked up): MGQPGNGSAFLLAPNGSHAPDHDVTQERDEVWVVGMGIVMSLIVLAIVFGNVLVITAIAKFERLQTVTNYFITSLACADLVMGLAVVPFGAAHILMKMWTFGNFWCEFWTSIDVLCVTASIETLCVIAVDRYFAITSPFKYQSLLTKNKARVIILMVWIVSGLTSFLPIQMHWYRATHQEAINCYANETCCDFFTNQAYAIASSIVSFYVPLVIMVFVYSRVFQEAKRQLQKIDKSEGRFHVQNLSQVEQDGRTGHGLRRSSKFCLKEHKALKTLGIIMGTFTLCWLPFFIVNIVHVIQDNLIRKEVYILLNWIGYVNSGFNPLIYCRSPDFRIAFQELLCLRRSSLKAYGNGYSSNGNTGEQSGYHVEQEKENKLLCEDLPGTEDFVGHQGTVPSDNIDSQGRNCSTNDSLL
# NTR1 ag = agonists of human NTR1, primary screen, imaging, U2OS cells, beta-arrestin-GFP, high content. 330,000 tested, 0.17% active. Neurotensin receptor type 1 (Homo sapiens), P30989. NTR1-U2OS beta-arrestin-GFP spot imaging, agonist mode. activation, % at 20 µM;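 active means activation at or above 40% of the spot to cytoplasm intensity ratio, with at least 20 cells analyzed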;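 further: 0% = DMSO without peptide and 100% = 100 nM NTR1 peptide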
# ABHD5 PLIN5 PPI = ABHD5-PLIN5 interaction inhibitors, primary screen, cell lysate, split luciferase complementation, luminescence; Split G. princeps luciferase complementation, 4 h; inhibition, % at 4 µM; 360,000 tested, 0.78% active;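 active means inhibition above the mean inhibition across every tested compound plus 3 SD, cut at about 22% in these data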;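 further: 0% = DMSO only wells and the 100% control is not disclosed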
# TLR4 MyD88 comp = inhibitors of TLR4-MyD88 association in cells, primary screen, cell-based, HeLa CL3-4, BLA complementation, FRET ratio. Toll-like receptor 4 (Homo sapiens) + Myeloid differentiation primary response protein …. HeLa CL3-4 TLR4/MyD88 BLA complementation. inhibition, % at 8.4 µM. 200,000 tested, 0.18% active. AID 861, 2007; in the data active means inhibition above about 25%;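 further: 0% = vehicle and 100% = reference inhibitor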
# TLR9-MyD88 block = inhibitors of TLR9-MyD88 association in cells, primary screen, cell-based, CHO, BLA complementation, fluorescence | Toll-like receptor 9 (Homo sapiens) + Myeloid differentiation primary response protein … | CCF4 FRET ratio | inhibition, % at 4.98 µM | 340,000 tested, 0.21% active | AID 504734, 2011;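 active means inhibition above the mean over all tested compounds plus 3 SD, cut at about 21% in these data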;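 further: 0% = DMSO only wells and 100% = clavulanate BLA inhibitor control wells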
# NOD2 RIPK2 PPI = NOD2-RIPK2 binding disruptors in cells, primary screen, fluorescence, CHO cells, BLA complementation | 360,000 tested, 0.38% active | CCF4 ratio | inhibition, % at 4.98 µM | AID 624267, 2012 | Receptor-interacting serine/threonine-protein kinase 2 (Homo sapiens), O43353; in the data active means inhibition above about 21%;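 further: 0% = vehicle only and 100% = reference blocker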
# * = called active by the depositor; x = no result shown.
SMILES,Beta2AR agonist,NTR1 ag,ABHD5 PLIN5 PPI,TLR4 MyD88 comp,TLR9-MyD88 block,NOD2 RIPK2 PPI
C1CCN(C2CCN(c3nc4nonc4nc3N3CCSCC3)CC2)C1,2,0,-4,-8,4,-7
O=C(c1ccc2c(c1)[nH]c(=S)n1c3ccccc3nc21)N1CCN(c2ncccn2)CC1,62*,-2,0,11,-7,3
COC(=O)CCCNC(=O)CC1C(=O)NCCN1Cc1ccoc1 (centres undefined),4,-3,3,-11,4,-4
Cc1[nH]nc(Nc2ccccc2)c1[N+](=O)[O-],-2,0,-3,3,1,8
Cc1ccc2nc(NNC(=O)c3ccc(S(=O)(=O)N4CCc5ccccc5C4)cc3)sc2c1,16,10,34*,7,14,2
CCC[C@@H](CN1CCC[C@H]1CN1C(N)=NC[C@@H]1Cc1ccccc1)N1C[C@@H]([C@H](C)CC)N(CCCC2CCCC2)C1=N,25,5,32*,x,-3,-1
S=c1[nH]nc(COc2ccccc2)n1/N=C/c1ccc(Cl)cc1,12,7,-2,x,-8,-2
Cc1cccc(NC(=O)C2CCN(S(=O)(=O)c3c(C)noc3/C=C/c3ccco3)CC2)n1,-3,0,23*,2,3,0
O=NN(Cc1cccnc1)C(=O)NC1CCCCC1,x,x,7,x,x,-3
COc1ccc2[nH]cc(CC(=O)O)c2c1,-5,-2,11,8,7,7
COCCNC(=O)C1(C)CCCN(C(=O)c2ccc(N(C)C)cc2)C1 (centres undefined),x,x,3,x,x,-8
O=C1C=C(O)c2cccc(O)c2C1=O,1,4,-22,x,2,2
CC(C)C[C@H]1COc2cccc(N3CCSCC3)c2S(=O)(=O)N1,x,x,-4,x,x,5
N#Cc1cc(-c2ccccc2)nc(NN)n1,0,2,2,x,-2,-10
COc1ccc(/C=N/NC(=O)c2nc(Cl)c(Cl)c(N)c2Cl)cc1COc1ccccc1F,50*,4,4,-2,-3,-3
CNC[C@H](CC1CCCCC1)NC[C@H](Cc1ccccc1)NCCC12CC3CC(CC(C3)C1)C2,52*,5,-7,x,-7,14
C=C(C)COc1ccc(-c2[nH]ncc2-c2ccccc2OC)c(O)c1,-3,6,-16,10,12,11
C=CCNC(=O)/C(C#N)=C/c1ccccc1OCc1ccc(C(=O)OC)cc1,1,17,22*,1,-2,-1
N#C/C(=C/c1ccc(N2CCCCCC2)o1)c1cccc(F)c1,-181,-4,59*,18,4,13
c1ccc(CN2CCC3CC2c2cc(N4CCOCC4)ccc23)cc1 (centres undefined),-3,x,3,x,0,-3
O=C(COc1ccc2c3c(c(=O)oc2c1)CCC3)Nc1ccccn1,61*,-1,1,x,3,-2
COC(=O)C[C@H]1CC[C@@H]2[C@H](COC[C@H](O)CN2S(=O)(=O)c2ccccc2OC)O1,x,x,-3,x,x,-6
O=C(C[C@H]1C=C[C@@H](NC(=O)Cc2cccnc2)[C@@H](CO)O1)NCc1ccc2c(c1)OCO2,x,x,1,x,x,2
C[C@H]1CNC(=O)c2c(C(=O)N3CCN(C(=O)OC(C)(C)C)CC3)ncn21,x,x,3,x,x,-5
CC(C)C[C@H]1CNC(=S)N1C[C@H]1CCCN1C[C@H](Cc1ccc(O)cc1)N1C[C@H](Cc2ccc(O)cc2)N(CC2CCCCCC2)C1=S,x,x,27*,x,x,-2
SMILES,Beta2AR agonist,NTR1 ag,ABHD5 PLIN5 PPI,TLR4 MyD88 comp,TLR9-MyD88 block,NOD2 RIPK2 PPI
O=C(Nc1cccc(C(F)(F)F)c1)c1ccc2nc(-c3ccco3)c(-c3ccco3)nc2c1,16,2,38*,-7,6,-10
C#CCOCCOCCOCCNc1nc(N2CCN(C(=O)[C@H](CCCCN)n3cc([C@@H](N)CC(C)C)nn3)CC2)nc(N2CCN(C(=O)[C@H](Cc3cc4ccccc4[nH]3)n3cc([C@@H](N)Cc4ccc(O)cc4)nn3)CC2)n1,-6,-3,25*,-11,3,2
Cc1ccc(S(=O)(=O)CC(=O)N(CCCN2CCOCC2)c2nc3c(F)cccc3s2)cc1,6,1,1,x,1,-1
CC1CCCN(S(=O)(=O)c2ccc(NC(=O)Cn3nnc(-c4ccccc4F)n3)cc2)C1 (centres undefined),0,3,22*,-4,-1,1
Cc1cc(=O)oc2ccc(OCC(=O)N(Cc3ccc(F)cc3)Cc3ccco3)cc12,61*,8,0,4,1,-3
COc1ccc(C(NC(=O)C2CCN(CCOc3ccc(Cl)cc3)CC2)c2cccs2)cc1 (centres undefined),x,x,2,x,x,-3
Cc1ccccc1OCCNc1cc(N2CCCCC2)ccc1[N+](=O)[O-],4,3,1,-4,0,3
CC(=O)C1CCC2C3CCC4=CC(=O)CCC4(C)C3(Br)C(=O)CC12C (centres undefined),56*,x,2,x,-5,-1
O=c1cc(CN2CCN(c3ccc(Cl)c(Cl)c3)CC2)c2c(ccc3ccccc32)o1,x,x,1,x,x,-13
Cc1ccc(CNC(=O)c2cc3c(=O)n4ccccc4nc3n(Cc3ccco3)c2=N)cc1,7,31,30*,x,1,4
O=S(=O)(Nc1nc2ccccc2nc1NCc1ccco1)c1ccccc1,-3,0,17,1,1,6
CN1CCN(c2ccc(NC(=O)c3sc4ccccc4c3Cl)cc2)CC1,37,2,16,-4,10,9
CSCCC(NS(=O)(=O)Cc1ccccc1)C(=O)NNc1ccccc1 (centres undefined),x,x,6,x,x,8
CCCCCCCCCCCC1N=C(N)NC(CCCO)=C1C(=O)OC (centres undefined),-1,x,1,x,-21,-11
C/C(=C\C(=O)c1ccc(Br)cc1)NCc1ccc(C)cc1,-2,1,-3,1,-5,-4
CN(C)CCCN(C(=O)C1COc2ccccc2O1)c1nc2ccc(F)cc2s1 (centres undefined),6,0,3,3,-3,-4
CCNc1ccc(Br)cc(C(=O)/C=C/c2ccc(Cl)cc2)c1=O,11,5,27*,-12,3,2
Clc1cccc(Cc2c(-c3ccco3)nc3ccc(Br)cn23)c1,x,x,49*,x,x,-1
CC(C)C[C@H]1CNC(=S)N1C[C@H]1CCCN1C[C@H](Cc1ccc(O)cc1)N1C[C@H](CC(C)C)N(CCc2ccccc2)C1=S,x,x,23*,x,x,-7

# Assay outcomes as filed in PubChem BioAssay.
